SMILES strings stand for the structures. The whole screen tested about 420,000 compounds, of which about 64,000 (15%) were called active. Not shown: some 27% with an inconclusive outcome. The call rests on the fitted dose curve; in most records, active means well fitted inhibition curve with a large enough effect; inconclusive means small, poorly fitted or top-dose-only effect; inactive means flat fitted curve, though single readings scatter. These entries were drawn from the full list. A call without a number means that no potency is given here.
Potency means the concentration at half of the fitted maximal effect.

A short description of this experiment: qHTS for Inhibitors of human tyrosyl-DNA phosphodiesterase 1 (TDP1): qHTS in cells in absence of CPT. Further: nearly all actives have a fitted effect of over 55% in size. As to conditions: DT40 Tdp1-/- hTDP1 cells, no CPT, ATP luminescence, 48 h; activity change, negative = growth inhibition: at 46.2 µM (top of the series). A digest of the protocol: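 Luminescent ATP content (CellTiter-Glo) served as the growth readout. Knockout chicken DT40 cells expressing human TDP1 were exposed to compounds without camptothecin for a minimum 48 hr at 37 °C.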
On the technique in general: In qHTS, concentration-response curves come from the screen itself.
For the compound `COc1ccccc1NC(=O)C1=C(C)Nc2ncnn2C1c1ccc(C)o1` (stereo not given), the Potency result is “inactive”.
For `O=C(/C=C/c1ccccc1Cl)Nc1ccc(S(=O)(=O)Nc2ncccn2)cc1` the value was “inactive”; for `O=C(COC(=O)c1ccccc1)Nc1ccccc1Sc1ccccc1`, “inactive”; for `O=C(NCc1ccco1)c1ccc(CS(=O)(=O)Cc2ccc(F)cc2)o1`, “inactive”.
Under `N#Cc1ccc(COC(=O)Cn2nnc(-c3ccccc3)n2)cc1` stands “inactive”.
On to `CCOc1ccc(N(CC)S(=O)(=O)N2CCCC(C(=O)NCc3ccc(SC)cc3)C2)cc1` (stereo not given), for which the Potency is 20.6 µM (active).
For `O=C(CCNS(=O)(=O)c1ccc(Br)cc1)NCC1CCCO1` (stereo not given) the value was “inactive”; for `COc1ccc(CN2C[C@H]3CON(C)[C@H]3C[C@H]2c2ccc(-c3cccc(F)c3)cc2)cc1`, 16.4 µM (active); for `O=C(NCc1ccccn1)[C@@H]1CCCN1C(=O)[C@@H]1CCCN1C(=O)c1ccccc1`, “inactive”.
For `O=C(CSc1nc2ccccc2[nH]1)Nc1nc(-c2ccccc2)c(-c2ccccc2)o1` the value was “inactive”; for `NS(=O)(=O)c1ccc(CCNC(=O)Nc2ccc(Cl)cc2)cc1`, “inactive”; for `O=C(CSc1nc2cc3c(cc2c(=O)n1CCC1=CCCCC1)OCO3)NCc1ccco1`, “inactive”.
As for `Cc1cc2nnc(SCC(=O)N3CCN(c4ccccc4)CC3)n2c(N)n1`, the Potency entry was “inactive”.
For `Cn1cccc1-c1nc2ccccc2n1C` the value was “inactive”.
For the compound `CCCCc1cc(=O)oc2cc(C)cc(OCc3nn[nH]n3)c12`, the Potency entry is “inactive”.
For `C/C(=N\NC(N)=S)c1ccncc1` the value was “inactive”; for `CCCCCNC(=O)C(c1ccc(OC)cc1)n1c(=O)c(-c2ccccc2)nc2ccccc21` (stereo not given), 20.6 µM (active); for `CCC(C)N(C(=O)Cn1nc(C)c([N+](=O)[O-])c1C)C1CCS(=O)(=O)C1` (stereo not given), “inactive”.
For `COCC(=O)Nc1c(C(=O)N2CCCC2)oc2ccccc12` the value was “inactive”.
For the compound `CCC(CC)C(=O)N1CCN(c2cccc(C)c2C)CC1`, the Potency is 11.6 µM (active).
For `CN=c1scc(-c2cc(OC)ccc2OC)n1/N=C/c1c(C)[nH]c2ccccc12` the value was 16.4 µM (active).
For `CCCS(=O)(=O)N1CCC(n2c(C(F)(F)F)nc3cccnc32)CC1` the value was 5.17 µM (active).
Under `CCc1nnc(NC(=O)CSc2nnc(COc3ccc(C#N)cc3)n2-c2ccccc2)s1` stands “inactive”; under `O=C(CSc1ccc(/C=N/NC(=O)c2cccc(F)c2)o1)Nc1ccccc1`, “inactive”.
With `Cc1ccc([C@@H]2CC(=O)[C@@H]3CN(S(=O)(=O)c4ccc(C)cc4)[C@H](c4ccccc4F)C[C@@H]3N2S(=O)(=O)c2ccc(Cl)cc2)cc1`, the Potency result was “inactive”.
Under `Cc1cc(C(=O)CSc2nc(N)cc(=O)[nH]2)c(C)n1CCc1ccc(Cl)cc1` stands 16.4 µM (active); under `Cn1c(=O)sc2cc(NS(=O)(=O)c3ccc(C(C)(C)C)cc3)ccc21`, “inactive”.
For `CC(=O)Nc1cccc(-c2nc3ccccc3s2)c1C` the value was “inactive”; for `CCOC(=O)CC1=CC(=O)Nc2ccccc2N1`, “inactive”.
In the case of `O=C(CCC(=O)Nc1ccccc1)N/N=C/c1ccccc1F`, the Potency result is “inactive”.
In the case of `O=C(CN1CCN(c2ccccn2)CC1)NCc1cccs1`, the Potency entry is “inactive”.
Under `COc1ccccc1CNC(=O)CNC(=O)c1cn(-c2ccccc2OC)c(=O)c2ccccc12` stands “inactive”.
Under `Cc1[nH]n(C(N)=S)c(=O)c1N=Nc1ccc(Cl)cc1Cl` stands “inactive”; under `O=C(NN=Cc1ccccc1O)NN=Cc1ccccc1O`, 5.8 µM (active).
As to `COCCCn1c(SCC(=O)Nc2ccccc2)nnc1-c1ccncc1`, the Potency entry was “inactive”.
Under `Cc1ccc(N2CC(C(=O)N3CCC4(CC3)CC(=O)c3ccccc3O4)CC2=O)cc1C` (stereo not given) stands 14.6 µM (active); under `COc1ccc(CNC(=O)CN(Cc2ccc(Cl)cc2)S(C)(=O)=O)cc1`, “inactive”; under `CCN(CC(=O)Nc1ccc(OC)cc1)C(=O)c1ccc(=O)n(Cc2ccccc2)n1`, “inactive”.
Regarding `Cc1cc(C)nc(NC(=O)/C=C/c2ccc(Cl)cc2)n1`, the Potency entry was “inactive”.
As to `COc1cc(/C=N/NC(=O)CCc2n[nH]c(=O)[nH]c2=O)ccc1O`, the Potency entry is “inactive”.
Take `COc1ccc(C(c2nnnn2C2CCCC2)N2CCN(C/C=C/c3ccccc3)CC2)cc1` (stereo not given): the Potency was 16.4 µM (active).
For `O=C(c1cccs1)N1C[C@H](n2cc(C3CC3)nn2)[C@@H](O)C[C@@H]1c1ccccc1` the value was “inactive”.
For `N#Cc1ccsc1NC(=O)CN1CCCCC1` the value was “inactive”.
Under `N#Cc1c(NC(=O)C2CCCO2)sc2c1CCCCC2` (stereo not given) stands “inactive”; under `CN1CCN(S(=O)(=O)c2cccc(C(=O)O)c2)CC1`, “inactive”; under `CC(=O)Nc1ccccc1OC(=O)N1CCOCC1`, “inactive”.
Turning to `Cc1ccc(Sc2cc(C(=O)c3ccccc3C(=O)O)ccc2[N+](=O)[O-])cc1`, the Potency entry is “inactive”.
For `CC1(C(=O)NCc2ccc(F)c(F)c2)Cc2c(-c3ccc4c(c3)OCO4)ccnc2O1` (stereo not given) the value was 2.91 µM (active); for `CCOC(=O)C1=NN(c2ccc(Cl)cc2)/C(=C/C2=NCCc3cc(OC)c(OC)cc32)S1`, “inactive”.
With `CC(C)CC(=O)NCC(c1ccc2c(c1)OCO2)N1CCN(c2ccc(F)cc2)CC1` (stereo not given), the Potency was 25.9 µM (active).
For `Cc1ccc(S(=O)(=O)N2CCC3(CC2)OCCO3)c(C)c1` the value was “inactive”.
For `C=Cn1cc[n+](CC(=O)c2ccc(OC)c(OC)c2)c1` the value was “inactive”; for `Cc1ccc(NS(=O)(=O)c2cn(C)c(=O)n(C)c2=O)c(C)c1`, “inactive”; for `NC(=O)COC(=O)c1cc(S(=O)(=O)N2CCN(c3ccccc3)CC2)ccc1Cl`, “inactive”.
For `Cc1ccc(N2CC(C(=O)NCCS(=O)(=O)N3CCN(c4ccccc4)CC3)CC2=O)cc1` (stereo not given) the value was “inactive”; for `Nc1nc2c(ncn2[C@@H]2O[C@H](CNCc3ccc(OCCCN4CCOCC4)cc3)[C@@H](O)[C@H]2O)c(=O)[nH]1`, “inactive”; for `O=C(COc1ccc(-n2cnnn2)cc1)Nc1ccccc1Cl`, “inactive”.
As to `Cc1cccc(NC(=O)c2cccc(C(F)(F)F)c2)c1`, the Potency entry was “inactive”.
`O=C(COC(=O)c1ccc(Br)o1)NC12CC3CC(CC(C3)C1)C2`: the Potency entry is “inactive”.
For `O=C(NCc1ccncc1)c1cccc(NS(=O)(=O)c2ccc(F)c(F)c2)c1` the value was “inactive”; for `COc1ccc(N2C(=O)C3CCCN3C2c2cccc(OC)c2)cc1` (stereo not given), “inactive”.
Under `CN(C)/C=C(\C#N)C(=O)c1cccnc1Oc1ccc(F)cc1F` stands “inactive”.
Under `CS(=O)(=O)N(CC(=O)N1CCc2ccccc2C1)c1ccc(Br)cc1` stands “inactive”; under `CC1C(=O)Nc2ccccc2N1C(=O)c1ccc(F)cc1F` (stereo not given), “inactive”.
With `COc1ccc(COC(=O)NC(C(=O)O)c2ccccc2)cc1` (stereo not given), the Potency entry was “inactive”.
For `COc1ccccc1N1CCN(C(=O)CSc2ncnc3c2cnn3-c2ccc(C)c(C)c2)CC1` the value was 23.1 µM (active).
Under `CCC(C(=O)NCCC(C)C)N(Cc1ccccc1Cl)C(=O)c1snc(C(N)=O)c1N` (stereo not given) stands “inactive”; under `CCCCn1c(=N)c(S(=O)(=O)c2ccccc2)cc2c(=O)n3cccc(C)c3nc21`, “inactive”; under `Cc1sc2ncnc(SCC(=O)NC3CCS(=O)(=O)C3)c2c1C` (stereo not given), “inactive”.
With `CCOc1cc(N2CCOCC2)c(OCC)cc1NC(=O)COc1cccc(Cl)c1`, the Potency is 2.59 µM (active).
`Cc1ccc(-c2nnc(SC(C)C#N)n2N)cc1` (stereo not given): the Potency entry is “inactive”.
For `CC(C)n1ncc2c(C(=O)Nc3ccc(CC#N)cc3)cc(C3CC3)nc21` the value was 13 µM (active); for `CC1(c2ccc3ccccc3c2)NC(=O)N(CC(N)=O)C1=O` (stereo not given), “inactive”; for `CCN(CC(=O)Nc1ccc(S(=O)(=O)N2CCCC2)cc1)CC(=O)Nc1cccc(OC)c1`, “inactive”.
Under `CC(=O)N/C(=C\c1ccccc1)C(=O)OC(C)C(=O)N(C)c1ccccc1` (stereo not given) stands “inactive”; under `O=C(CSc1nnc(N2CCOCC2)n1-c1cccc(F)c1)N1CCN(c2ccccn2)CC1`, “inactive”; under `S=c1nccc(-c2cc(Cl)sc2Cl)[nH]1`, “inactive”.
On to `COc1ccc(-n2nc(C(=O)NCC(=O)N3CCCCCC3)c3ccccc3c2=O)cc1Cl`, for which the Potency is 23.1 µM (active).
As for `CCO/C=C1\C(=O)N(c2ccc(OCC)cc2)C(=O)c2ccccc21`, the Potency result is “inactive”.
For `C=CCn1nc(C(=O)OCC)cc1-c1sc(NC(=O)c2ccccc2)nc1C` the value was 20.6 µM (active).
Under `CS(=O)(=O)N1CCCC(C(=O)Nc2ccccc2C(F)(F)F)C1` (stereo not given) stands “inactive”; under `O=C(Nc1ccccn1)C1CCN(S(=O)(=O)c2ccccc2)CC1`, “inactive”.
Under `O=C(CNC(=O)Cc1ccccc1)NCC(=O)OCC(=O)c1ccccc1Cl` stands “inactive”; under `O=C1C[C@H]2C=CCc3cccc(c32)CN1Cc1ccccc1`, 20 µM (active); under `NC(=O)c1ccc(Nc2ccc3nonc3c2[N+](=O)[O-])cc1`, “inactive”.
Consider `CCc1ccc(NC(=O)CN2C(=O)CSC2=O)cc1`, for which the Potency entry is “inactive”.
Under `CCOc1cc(/C=N/NC(=O)c2cccc(S(=O)(=O)N3CCOCC3)c2)ccc1OCC(=O)N(C)C` stands “inactive”.
Under `COCCCNC(=O)C1CC(=O)N(c2ccc(C)cc2)C1` (stereo not given) stands “inactive”; under `COc1ccc(-c2cc(-c3ccc(F)cc3)nc3c2COc2ccccc2-3)cc1`, “inactive”; under `O=C(O)CC1=C(Nc2ccccc2)C(=O)N(c2ccccc2)C1c1ccc(Cl)cc1` (stereo not given), “inactive”.
Under `CN(C)c1ccc(/C=C2\NC(=S)N(Cc3ccccc3)C2=O)cc1` stands 20.6 µM (active); under `COc1ccc(C(=O)CN2C(=O)NC3(CCc4ccccc43)C2=O)c(OC)c1` (stereo not given), “inactive”; under `COc1ccccc1CC(=O)Nc1ccc(S(=O)(=O)N2CCCC2)cc1`, “inactive”.
For the compound `O=[N+]([O-])c1ccccc1/C=C/CN1CCC(O)CC1`, the Potency result was “inactive”.
`CCCCCCCCOC1OC(CO)C(O)C(O)C1NC(C)=O` (stereo not given): the Potency entry was “inactive”.
For `COc1ccc(S(=O)(=O)Nc2cc(C)on2)cc1NC(C)=O` the value was “inactive”; for `O=C(NCc1ccco1)C1CCCN(S(=O)(=O)c2cnc[nH]2)C1` (stereo not given), “inactive”; for `O=C(NCc1ccccn1)c1cc(Br)ccc1Cl`, “inactive”.
Regarding `COc1ccc(-c2[nH]ncc2CN(C)Cc2cc(C)[nH]n2)c(F)c1`, the Potency entry was “inactive”.
For `Cc1[nH]c2ccccc2c1C(=O)CN1CC(C)CC(C)C1` (stereo not given) the value was 8.2 µM (active).

These data come from PubChem BioAssay AID686978 (National Center for Advancing Translational Sciences (NCATS), 2013).
